This note sets out measurements from PubChem BioAssay (Tox21).

A number with no mark means an inactive call. The call rests on the fitted dose curve; in most records, active means well fitted curve in the direction sought with a large enough effect in the repeat runs; inconclusive means weak or mixed curves; inactive means flat fitted curve, though single readings scatter. Positions of bridges follow the written chain, without caps; N, C: chain ends. Residues, ends and D or L forms follow the SMILES beside them.
On the % scale 0 is the no-effect control and ±100 the full control effect.

The assay is described as follows: qHTS assay to test for compound auto fluorescence at 460 nm (blue) in HepG2 cells (AID 720687). Particulars: autofluorescence 405/460 nm, 1 h; series mostly up to 46 µM; fluorescence, % of fluorescent control: at the top concentration. From the text:
U.S. Tox21 Program National Center for Advancing Translational Sciences [NCATS] NIH Chemical Genomics Center [NCGC] U.S. Environmental Protection Agency [EPA] National Institutes of Environmental Health Sciences [NIEHS] National Toxicology Program [NTP] U.S. Food and Drug Administration [FDA] Tox21 Assay Overview: Compound auto fluorescence often interferes with screening of the compound library against various biological targets and signaling pathways. Some of these compounds may have fluorophoric properties. Such properties may interfere with the assay outputs resulting in false positives and/or negatives. To decrease such complications and ensure the compound activities are relevant in terms of biological response, the Tox21 10K compound library was screened for auto fluorescence. From the fluorophores used as reporter signals in our screening assays, the auto fluorescence equivalencies of compounds against three fluorophores have been evaluated: Triamterene, Fluorescein and Rose Bengal sodium for blue, green and red fluorescence, respectively. The fluorescence intensities were measured using Excitation/Emission wavelengths at 405/460nm, 485/535nm and 540/590nm for blue, green and red labels, respectively. This assay includes the blue fluorescence data.
Tox21 Assay Protocol Summary: 2,000 HepG2 cells in 5 uL of culture medium (MEM containing 10% FBS) per well were dispensed into black wall/clear bottom 1536-well plates using a Multidrop Combi Dispenser (ThermoFisher Scientific, Waltham, MA). The assay plates were incubated overnight at 37 C to allow cell attachment to the well bottom, followed by the transfer of 23 nL compound or DMSO vehicle by a pintool work station (Kalypsys , San Diego, CA). After the assay plates were incubated for 1 hr at 37 C and 5% CO2, fluorescence intensities in the assay plates were measured by an Envision (PerkinElmer, Shelton, CT) plate reader using three labels for measuring blue, green and red fluorescence at […] 460, 535 and 590 nm respectively.
Background: qHTS replaces the single test concentration by a dilution series.
For `OCC(O)COc1ccc(Cl)cc1` (stereo not given), the “fluorescence, % of fluorescent control” value is -0.0053%. On to `COc1ccc(CNCC(O)COc2ccc3[nH]c(=O)ccc3c2)cc1OC` (stereo not given), for which the “fluorescence, % of fluorescent control” value is 0.0429%. As to `CC(=O)N[C@@H]([C@@H](O)[C@H](O)[C@H](O)CO)[C@@H](O)CC(=O)C(=O)O`, the “fluorescence, % of fluorescent control” value is 0.184%. Then `CCCCCCCCCCCCCCCC(=O)OC[C@@H](O)[C@H]1OC[C@H](O)[C@H]1O`, with 0.11%. Then `OC1OC[C@@H](O)[C@H](O)[C@@H]1O` (stereo not given in full), with -0.203%. Then `CCN(CC)CCOc1ccc(-c2nc3cc(Cl)ccc3s2)cc1`, with 0.0326%; and `NCCCC[C@H](NC(=O)[C@@H]1CCCN1C(=O)[C@@H]1CSSC[C@H](NC(=O)CNC(=O)CNC(=O)CN)C(=O)N[C@@H](Cc2ccc(O)cc2)C(=O)N[C@@H](Cc2ccccc2)C(=O)N[C@@H](CCC(N)=O)C(=O)N[C@@H](CC(N)=O)C(=O)N1)C(=O)NCC(N)=O` (H-GGGCYFQNCPKG-NH2; disulfide 4-9), with -0.0932%; and `Cc1c(Cl)cccc1Nc1ncccc1C(=O)O`, with 0.0067%. Consider `CCc1ccc(S(=O)(=O)O)cc1`, for which the “fluorescence, % of fluorescent control” value was -0.0381%. Then `CC(NNC(=O)c1ccccc1)c1ccccc1` (stereo not given), with -0.165%; and `CC[C@@]1(O)C[C@H](O[C@H]2C[C@H](N(C)C)[C@H](O[C@H]3C[C@H](O)[C@H](O[C@H]4CCC(=O)[C@H](C)O4)[C@H](C)O3)[C@H](C)O2)c2c(cc3c(c2O)C(=O)c2c(O)cccc2C3=O)[C@H]1C(=O)OC`, with -0.0771%. Then `N=C(N)c1ccc(OCCCOc2ccc(C(=N)N)cc2Br)c(Br)c1`, with -0.0108%; and `CCCc1nc(C(C)(C)O)c(C(=O)OCc2oc(=O)oc2C)n1Cc1ccc(-c2ccccc2-c2nn[nH]n2)cc1`, with 0.0103%. Then `CC(CCc1ccc(O)cc1)NCC(O)c1ccc(O)cc1` (stereo not given), with -0.0056%. Take `CC[C@@H](C(=O)O)[C@@H]1O[C@@H]([C@@H](C)[C@H](O)[C@H](C)C(=O)[C@H](CC)[C@H]2O[C@]3(C=C[C@@H](O)[C@]4(CC[C@@](C)([C@H]5CC[C@](O)(CC)[C@H](C)O5)O4)O3)[C@H](C)C[C@@H]2C)[C@@H](C)C[C@@H]1C`: the “fluorescence, % of fluorescent control” value is -0.127%. Take `C=CCN1CCCC1CNC(=O)c1cc(S(N)(=O)=O)cc(OC)c1OC` (stereo not given): the “fluorescence, % of fluorescent control” value was 0.224%. As to `C#C[C@]1(O)CC[C@H]2[C@@H]3CCC4=CCCC[C@@H]4[C@H]3C(=C)C[C@@]21CC`, the “fluorescence, % of fluorescent control” value was 0.0946%.

For `COc1ccc(C[C@H](N)C(=O)N[C@H]2[C@@H](O)[C@H](n3cnc4c(N(C)C)ncnc43)O[C@@H]2CO)cc1`, the “fluorescence, % of fluorescent control” value is 0.0298%. Then `O=C1/C(=C\c2cccs2)CCC/C1=C\c1cccs1`, with 0.472%; and `CC(C)CCCC(C)NC(C)C` (stereo not given), with 0.0454%; and `CN[C@@H]1[C@@H](O)[C@@H](O[C@@H]2[C@@H](O)[C@H](O[C@H]3O[C@H](CN)[C@@H](O)[C@H](O)[C@H]3O)[C@@H](N)C[C@H]2NC(=O)C(O)CN)OC[C@]1(C)O` (stereo not given in full), with 0.0097%. Take `CN1c2c(nc(N)[nH]c2=O)NCC1CNc1ccc(C(=O)NC(CCC(=O)O)C(=O)O)cc1` (stereo not given): the “fluorescence, % of fluorescent control” value is 0.933%. With `CC(C)(CO)[C@@H](O)C(=O)NCCC(=O)NCCSSCCNC(=O)CCNC(=O)[C@H](O)C(C)(C)CO` the figure was -0.0158%; with `CC(C)c1nc(N(C)S(C)(=O)=O)nc(-c2ccc(F)cc2)c1/C=C/C(O)CC(O)CC(=O)O` (stereo not given), -0.0094%.

With `OC[C@H]1OC([S-])[C@H](O)[C@@H](O)[C@@H]1O.[Au+]` (stereo not given in full), the “fluorescence, % of fluorescent control” value was 0.0194%. Take `CCC(CN)CC(C)CCNCC(O)CNCC(C)CC(CC)CN` (stereo not given): the “fluorescence, % of fluorescent control” value is -0.101%. Then `CN(C)CCC=C1c2ccccc2C(C)(C)c2ccccc21`, with 0.0621%; and `COc1ccc2c(=O)c(C)c(-c3ccccc3)oc2c1CN(C)C`, with -0.0427%; and `COC(=O)[C@@H](N)CS`, with -0.013%.

With `NC(Cc1ccccc1)C(=O)O` (stereo not given), the “fluorescence, % of fluorescent control” value is 0.104%. With `O=C(OCCO)c1ccccc1O` the figure was -0.0758%; with `CC1CCCC1`, 0.0352% [at 91.3 µM]. With `O=C(NOC[C@H](O)CO)c1ccc(F)c(F)c1Nc1ccc(I)cc1F` the figure was 0.0706%. As to `C[C@H]1C[C@@H]2[C@H]([C@@H](O)C[C@@]3(C)[C@H]2CC[C@]3(O)C(=O)COC(=O)CCC(=O)O)[C@@]2(C)C=CC(=O)C=C12`, the “fluorescence, % of fluorescent control” value was -0.0529%. With `CCCCCCCCCCCCCCCC(=O)O[C@@H]1[C@@H](O)[C@@H](O)[C@@H]([C@H](NC(=O)[C@@H]2C[C@@H](CCC)CN2C)[C@H](C)Cl)O[C@@H]1SC` the figure was -0.0168%; with `COc1ccc(C(=O)CCC(=O)O)c2ccccc12`, -0.0259%; with `O=P(O)(O)OC[C@H](O)CO`, 0.103%. Regarding `NCCCNCCCCNC(=O)C(O)NC(=O)CCCCCCN=C(N)N` (stereo not given), the “fluorescence, % of fluorescent control” value is 0.023%. Regarding `CC1(C)S[C@@H]2[C@H](NC(=O)C3(N)CCCCC3)C(=O)N2[C@H]1C(=O)O`, the “fluorescence, % of fluorescent control” value is -0.009%. As for `O=C(O)C1CCCN1` (stereo not given), the “fluorescence, % of fluorescent control” value is 0.0277%.
